Reference: PubChem BioAssay (NCI)
The panel holds about 83,000 compounds, 20% with a hit somewhere; the sample as a whole holds those more often.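 Interpretation: 100, growth as untreated; towards 0, rising growth inhibition; 0, no net growth; 0 to -100, cell death. Compounds scoring below 10 were considered active.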 Unmarked numbers belong to inactive results. The source made the active and inactive calls.

The compounds below were run on SF-268 CNS (assay: NCI-60 one-dose screen, 48 h (100 = growth as untreated, 0 = no growth, -100 = all killed)). Settings: 10 µM unless noted.

Which growth does the source give for c1ccc2c(c1)oc1cc3sccc3nc12 here?
The growth was 97.5%.

Which growth does the source give for CC1=C(C(=O)OCC2CCN(C(=O)OC(C)(C)C)CC2)[C@H](c2cccc(C#N)c2)C2=C(CC(C)(C)CC2=O)N1 here?
The growth was 52.5%.

How did the growth turn out when O=C(c1nc2ccccc2[nH]1)C1C(c2ccc([N+](=O)[O-])cc2)C2CC3CCCCC3N2[C@@]12C(=O)Nc1cc(Cl)ccc12 (stereo partly specified) was run?
Its growth is 41.3%.

For Nc1ccn(C2O[C@H](CO)[C@@H](O)[C@H]2O)c(=O)n1 (stereo partly specified), which growth is on record?
The growth was 86.2%.

Nc1ccc(-n2c(=O)oc3ccc(Cl)cc3c2=O)c(Cl)c1 was tested. Which growth did it give?
Its growth is 3.88% (active).

Which growth does the source give for CC1=C(C(=O)OCC2CCN(C(=O)OC(C)(C)C)CC2)[C@@H](c2cccc(C#N)c2)C2=C(CC(C)(C)CC2=O)N1 here?
Its growth is 50.5%.

With N#Cc1c(N)nc2c(c1N)C(c1ccc(F)cc1)c1ccc(N)cc1O2 (stereo unspecified) as the compound, how does the growth read?
Its growth is 105%.

Which growth does the source give for COc1ccc(Cn2c(Br)c3c(c2-c2cc(OC)c(OC)c(OC)c2)CCc2sc(NC(=O)c4ccc(OC)cc4)nc2-3)cc1 here?
The growth was 78.6%.

With O=c1cc(NC2CCN(CCCc3ccccc3)CC2)c2cc(Cl)ccc2o1 as the compound, how does the growth read?
Its growth is 17.2%.

With Brc1ccc(Oc2ccc(Nc3ncnc4onc(-c5ccccc5)c34)cc2)cc1 as the compound, how does the growth read?
The growth was 96.7%.

With NNC(=O)CNC(=O)Nc1n[nH]c(=S)s1 as the compound, how does the growth read?
Its growth is 107%.

For COc1ccc(Cn2c(Br)c3c(c2-c2cc(OC)c(OC)c(OC)c2)CCc2sc(NC(C)=O)nc2-3)cc1, which growth is on record?
The growth was 37.1%.

Which growth does the source give for COc1ccc(/C=C2\NC(=O)NC2=O)cc1O here?
The growth was 106%.

Which growth does the source give for Cc1cc2c(c(C)c1Cl)C(=O)/C(=C/c1ccco1)O2 here?
The growth was 109%.

O=C(Nc1ccc(N2CCNCC2)cc1)c1[nH]ncc1Nc1cc(Oc2ccccc2)ncn1 was tested. Which growth did it give?
Its growth is 35%.

With CS(=O)(=O)Nc1ccc(C(=O)NC(C(=O)NO)c2ccc(-c3cccc(F)c3)cc2)cc1 (stereo unspecified) as the compound, how does the growth read?
The growth was 47.3%.

For CC[C@]1(O)C[C@@H]2CN(CCc3c([nH]c4ccccc34)[C@@](C(=O)OC)(c3cc4c(cc3OC)N(C)[C@H]3[C@@](O)(C(=O)OC)[C@H](OC(C)=O)[C@]5(CC)C=CCN6CC[C@]43[C@@H]65)C2)C1, which growth is on record?
Its growth is 17.3%.

How did the growth turn out when O=C(CN1C(=O)/C(=C\c2ccc(Cl)cc2)SC1=S)Nc1ncc(Cc2ccc(Cl)cc2)s1 was run?
The growth was 97.4%.

With CCCCC(O)(c1ccc(Cl)cc1)C(CN1CCOCC1)c1ccc(Cl)cc1 (stereo unspecified) as the compound, how does the growth read?
The growth was 40.2%.

Which growth does the source give for O=C(Nc1ccc(C23CC4CC(CC(c5ccccc5)(C4)C2)C3)cc1)c1cccs1 here?
Its growth is 103%.

With O=C(COc1cc(O)c2c(=O)cc(-c3ccccc3)oc2c1)Nc1ccccc1 as the compound, how does the growth read?
The growth was 91%.

COc1cc(C(=O)Nc2ccc(-c3nc4ccccc4[nH]3)cc2)cc(OC)c1OC was tested. Which growth did it give?
The growth was 55.4%.

COC(=O)[C@@H]1CCCN1C(=O)[C@H]1CCCN1C(=O)[C@@H](Cc1c[nH]c2ccccc12)NC(=S)Nc1cc(C(F)(F)F)cc(C(F)(F)F)c1 was tested. Which growth did it give?
Its growth is 38%.

O=C(CCc1nnc2sc(-c3ccc(Cl)cc3Cl)nn12)c1nc2ncccc2[nH]1 was tested. Which growth did it give?
The growth was 36.9%.

With O=Cc1cc2ccccc2nc1Nc1nccs1 as the compound, how does the growth read?
Its growth is 54.8%.

How did the growth turn out when O=C(CCc1nnc2sc(Cc3ccccc3Cl)nn12)c1nc2ncccc2[nH]1 was run?
Its growth is 85.5%.

With NS(=O)(=O)c1ccc(CCN=C=S)cc1 as the compound, how does the growth read?
Its growth is 53.3%.

How did the growth turn out when CCOc1cc(Cl)c(C(C)NC(=O)c2cccc(OC)c2)cc1OCC (stereo unspecified) was run?
The growth was 11.3%.

Which growth does the source give for CN1CCN(Cc2ccc(C(=O)Nc3cncc(C#Cc4cnc5cccnn45)c3)cc2C(F)(F)F)CC1 here?
Its growth is 60.3%.

For COc1ccc2c(c1)C=C1CSCC3=Cc4cc(OC)ccc4OC13O2, which growth is on record?
Its growth is 41.1%.

How did the growth turn out when CN1CCN(Cc2ccc(NC(=O)c3cncc(C#Cc4nc(N)nc5[nH]ncc45)c3)cc2C(F)(F)F)CC1 was run?
The growth was 102%.

For COc1cc(C(=O)O/N=C(\N)Cc2cccc3ccccc23)cc(OC)c1OC, which growth is on record?
The growth was 17.6%.

Which growth does the source give for Nc1nc(-c2cnccn2)nn1-c1nc2ccccc2s1 here?
Its growth is 99.2%.

With COC(=O)C1=C(C)NC(C)=C(C(=O)OC)C(N2C(=O)CCC2=O)C1 (stereo unspecified) as the compound, how does the growth read?
The growth was 93.9%.

For COc1ccc(Br)c(/C=C2\SC(=Nc3ccc(O)cc3)NC2=O)c1, which growth is on record?
The growth was 74%.

Which growth does the source give for COc1ccc(Cn2c(Br)c3c(c2Br)-c2nc(NC(=O)c4ccc(OC)cc4)sc2CC3)cc1 here?
The growth was 72%.

How did the growth turn out when Nc1ncnc(N)c1NC(=O)c1ccc(OCc2ccccc2)cc1 was run?
Its growth is 104%.

With CCOc1ccc(-c2nonc2NC(=O)c2cccc(C)c2)cc1OCC as the compound, how does the growth read?
The growth was 84.1%.

Each compound was assayed on SF-295 CNS in the same assay as above. Settings: 10 µM unless noted.

How did the growth turn out when c1ccc2c(c1)oc1cc3sccc3nc12 was run?
The growth was 108%.

How did the growth turn out when CC1=C(C(=O)OCC2CCN(C(=O)OC(C)(C)C)CC2)[C@H](c2cccc(C#N)c2)C2=C(CC(C)(C)CC2=O)N1 was run?
Its growth is 40.5%.

For O=C(c1nc2ccccc2[nH]1)C1C(c2ccc([N+](=O)[O-])cc2)C2CC3CCCCC3N2[C@@]12C(=O)Nc1cc(Cl)ccc12 (stereo partly specified), which growth is on record?
Its growth is 16.5%.

Nc1ccn(C2O[C@H](CO)[C@@H](O)[C@H]2O)c(=O)n1 (stereo partly specified) was tested. Which growth did it give?
Its growth is 58.5%.

Nc1ccc(-n2c(=O)oc3ccc(Cl)cc3c2=O)c(Cl)c1 was tested. Which growth did it give?
Its growth is -58% (active).

With CC1=C(C(=O)OCC2CCN(C(=O)OC(C)(C)C)CC2)[C@@H](c2cccc(C#N)c2)C2=C(CC(C)(C)CC2=O)N1 as the compound, how does the growth read?
Its growth is 27.5%.

How did the growth turn out when N#Cc1c(N)nc2c(c1N)C(c1ccc(F)cc1)c1ccc(N)cc1O2 (stereo unspecified) was run?
The growth was 83.1%.

How did the growth turn out when COc1ccc(Cn2c(Br)c3c(c2-c2cc(OC)c(OC)c(OC)c2)CCc2sc(NC(=O)c4ccc(OC)cc4)nc2-3)cc1 was run?
Its growth is 67.8%.

Which growth does the source give for O=c1cc(NC2CCN(CCCc3ccccc3)CC2)c2cc(Cl)ccc2o1 here?
The growth was -44.1% (active).

How did the growth turn out when Brc1ccc(Oc2ccc(Nc3ncnc4onc(-c5ccccc5)c34)cc2)cc1 was run?
The growth was 92.2%.

For NNC(=O)CNC(=O)Nc1n[nH]c(=S)s1, which growth is on record?
Its growth is 94%.

Which growth does the source give for COc1ccc(Cn2c(Br)c3c(c2-c2cc(OC)c(OC)c(OC)c2)CCc2sc(NC(C)=O)nc2-3)cc1 here?
Its growth is 3.53% (active).

With COc1ccc(/C=C2\NC(=O)NC2=O)cc1O as the compound, how does the growth read?
Its growth is 94.2%.

Which growth does the source give for Cc1cc2c(c(C)c1Cl)C(=O)/C(=C/c1ccco1)O2 here?
Its growth is 109%.

Which growth does the source give for O=C(Nc1ccc(N2CCNCC2)cc1)c1[nH]ncc1Nc1cc(Oc2ccccc2)ncn1 here?
Its growth is -70.2% (active).

With CS(=O)(=O)Nc1ccc(C(=O)NC(C(=O)NO)c2ccc(-c3cccc(F)c3)cc2)cc1 (stereo unspecified) as the compound, how does the growth read?
Its growth is 93.7%.

Which growth does the source give for CC[C@]1(O)C[C@@H]2CN(CCc3c([nH]c4ccccc34)[C@@](C(=O)OC)(c3cc4c(cc3OC)N(C)[C@H]3[C@@](O)(C(=O)OC)[C@H](OC(C)=O)[C@]5(CC)C=CCN6CC[C@]43[C@@H]65)C2)C1 here?
Its growth is 8.85% (active).

How did the growth turn out when O=C(CN1C(=O)/C(=C\c2ccc(Cl)cc2)SC1=S)Nc1ncc(Cc2ccc(Cl)cc2)s1 was run?
Its growth is 101%.

How did the growth turn out when CCCCC(O)(c1ccc(Cl)cc1)C(CN1CCOCC1)c1ccc(Cl)cc1 (stereo unspecified) was run?
Its growth is 40.9%.

How did the growth turn out when O=C(Nc1ccc(C23CC4CC(CC(c5ccccc5)(C4)C2)C3)cc1)c1cccs1 was run?
The growth was 105%.

How did the growth turn out when O=C(COc1cc(O)c2c(=O)cc(-c3ccccc3)oc2c1)Nc1ccccc1 was run?
The growth was 101%.

How did the growth turn out when COc1cc(C(=O)Nc2ccc(-c3nc4ccccc4[nH]3)cc2)cc(OC)c1OC was run?
Its growth is 9.85% (active).

Which growth does the source give for COC(=O)[C@@H]1CCCN1C(=O)[C@H]1CCCN1C(=O)[C@@H](Cc1c[nH]c2ccccc12)NC(=S)Nc1cc(C(F)(F)F)cc(C(F)(F)F)c1 here?
Its growth is -52.2% (active).

Which growth does the source give for O=C(CCc1nnc2sc(-c3ccc(Cl)cc3Cl)nn12)c1nc2ncccc2[nH]1 here?
The growth was -56.8% (active).

O=Cc1cc2ccccc2nc1Nc1nccs1 was tested. Which growth did it give?
Its growth is 92.9%.

For O=C(CCc1nnc2sc(Cc3ccccc3Cl)nn12)c1nc2ncccc2[nH]1, which growth is on record?
The growth was 99.6%.

Which growth does the source give for NS(=O)(=O)c1ccc(CCN=C=S)cc1 here?
The growth was 105%.

Which growth does the source give for CCOc1cc(Cl)c(C(C)NC(=O)c2cccc(OC)c2)cc1OCC (stereo unspecified) here?
Its growth is 111%.

Which growth does the source give for CN1CCN(Cc2ccc(C(=O)Nc3cncc(C#Cc4cnc5cccnn45)c3)cc2C(F)(F)F)CC1 here?
Its growth is 80.2%.

How did the growth turn out when COc1ccc2c(c1)C=C1CSCC3=Cc4cc(OC)ccc4OC13O2 was run?
Its growth is 2.44% (active).

Which growth does the source give for CN1CCN(Cc2ccc(NC(=O)c3cncc(C#Cc4nc(N)nc5[nH]ncc45)c3)cc2C(F)(F)F)CC1 here?
The growth was 108%.

For COc1cc(C(=O)O/N=C(\N)Cc2cccc3ccccc23)cc(OC)c1OC, which growth is on record?
Its growth is -84.6% (active).

Which growth does the source give for Nc1nc(-c2cnccn2)nn1-c1nc2ccccc2s1 here?
Its growth is 103%.

Which growth does the source give for COC(=O)C1=C(C)NC(C)=C(C(=O)OC)C(N2C(=O)CCC2=O)C1 (stereo unspecified) here?
Its growth is 118%.

With COc1ccc(Br)c(/C=C2\SC(=Nc3ccc(O)cc3)NC2=O)c1 as the compound, how does the growth read?
The growth was 98.3%.

COc1ccc(Cn2c(Br)c3c(c2Br)-c2nc(NC(=O)c4ccc(OC)cc4)sc2CC3)cc1 was tested. Which growth did it give?
The growth was 57.7%.

Which growth does the source give for Nc1ncnc(N)c1NC(=O)c1ccc(OCc2ccccc2)cc1 here?
The growth was 103%.

Which growth does the source give for CCOc1ccc(-c2nonc2NC(=O)c2cccc(C)c2)cc1OCC here?
The growth was 27.8%.
